{"source": "ChEMBL document CHEMBL3988442", "about": "“University of Dundee, Small-Polar-MMV Screening Library” (2021)", "note": "Among all 48,000 compounds or so, about 13,000 (27%) showed an effect of 50% or more. This is one part of the list.", "data": [{"test_system": "Wolbachia pipientis", "assay": "Anti-Wolbachia Cell-Based Screen", "assay_type": "functional", "set-up": "scale not given: in the data most compounds retested in dose-response had high values", "conditions": "5 µM", "units": {"Percent Effect": "%"}, "values": [{"smiles": "Cc1nn(C)c(C)c1C1CCCN1C(=O)c1cc[nH]n1", "note": "(centres undefined)", "Percent Effect": -0.5637}, {"smiles": "CC1(C)CN(Cc2cc(C3CCCCC3)no2)CC[C@]1(C)O", "Percent Effect": 3.04}, {"smiles": "O=C(NCC1(O)CCOC1)c1ccccc1Cl", "note": "(centres undefined)", "Percent Effect": -4.323}, {"smiles": "CS(=O)(=O)Cc1ccc(NC(=O)c2cccnc2)cc1F", "Percent Effect": 11.8}, {"smiles": "CNC(=O)COc1ccc(CNc2cncc(-n3cccn3)n2)cc1", "Percent Effect": 94.6}, {"smiles": "Cc1cc(NCCS(C)(=O)=O)n2nc(C)cc2n1", "Percent Effect": -11.18}, {"smiles": "CC(C)C1CCN(C(=O)NCC(=O)N(C)CC(F)(F)F)CC1", "Percent Effect": 101.1}, {"smiles": "CC1=N[C@@]2(CC[C@@H]3CN(S(=O)(=O)CC(C)C)C[C@@H]32)C(=O)N1CC1CC1", "Percent Effect": 5.74}, {"smiles": "Cc1cccc(N(CCC(N)=O)CC(=O)NC2CCCC2)c1", "Percent Effect": -5.461}, {"smiles": "CCOCc1ncn2c1CN(C(=O)Nc1cccc(C)c1)CC2", "Percent Effect": -4.198}, {"smiles": "Cc1nc2c(c(N3CCC(CN4CCCC4=O)CC3)n1)CCNCC2", "Percent Effect": -1.611}, {"smiles": "CC(C)N1CCC(CC(=O)NC(C(=O)O)c2cc(F)ccc2F)CC1", "note": "(centres undefined)", "Percent Effect": 9.298}, {"smiles": "Cl.Cl.OC(CN1CCN(Cc2ccc(F)c(F)c2)CC1)C1CC1", "note": "(centres undefined)", "Percent Effect": -1.298}, {"smiles": "CCc1cnc(N)nc1NCCN1CCCCC1", "Percent Effect": 1.893}, {"smiles": "Cl.OC[C@H]1CC[C@]2(CC1)CN(Cc1ccccn1)Cc1ccccc1O2", "Percent Effect": -8.81}, {"smiles": "CCN(CC(C)C#N)C(=O)c1cccc(COc2ccc(C)nc2)c1", "note": "(centres undefined)", "Percent Effect": 11.78}, {"smiles": "COc1ccccc1OCc1cc(C(=O)N2CCC(C(C)O)CC2)n[nH]1", "note": "(centres undefined)", "Percent Effect": 7.435}, {"smiles": "CCN(Cc1ccncc1)c1cc(C2CCN2C(C)=O)nc(C)n1", "note": "(centres undefined)", "Percent Effect": 128.1}, {"smiles": "Cc1cc(CS(=O)(=O)NC2CCCCC2)on1", "Percent Effect": 4.481}, {"smiles": "Cc1cc(C(=O)N2CCCC(c3ccc(C(=O)O)cc3)C2)c(C)o1", "note": "(centres undefined)", "Percent Effect": 108.3}, {"smiles": "O=C(c1ccco1)N1CCC2(CCOC2)C1", "note": "(centres undefined)", "Percent Effect": 5.675}, {"smiles": "Cc1noc(CN(C)C(=O)CCn2cnc3ccccc32)n1", "Percent Effect": -9.657}, {"smiles": "Cc1cc(C(F)(F)F)nc(CNC(=O)CCC2CCCCN2C)n1", "note": "(centres undefined)", "Percent Effect": -1.594}, {"smiles": "CC(C)c1nc(CN(C)C(=O)CCNC(=O)c2ccccc2F)no1", "Percent Effect": -5.471}, {"smiles": "Cc1n[nH]c(C2CN(Cc3csc(C4CCCCC4)n3)CCO2)n1", "note": "(centres undefined)", "Percent Effect": -9.689}, {"smiles": "C[C@@H]1CN(S(=O)(=O)N2CCCC2)C[C@@]1(O)C1CC1", "Percent Effect": -6.629}, {"smiles": "COCCN1CCC2(CC1)CC(NCc1ccc(C)s1)c1ccccc12.O=C(O)C(F)(F)F.O=C(O)C(F)(F)F", "note": "(centres undefined)", "Percent Effect": 109.1}, {"smiles": "O=C(Nc1ccc(-c2nc3c([nH]2)CCNC3)cc1)N1CCCC1", "Percent Effect": -0.2771}, {"smiles": "CNC(=O)CNC1CC2(CCN(c3ncccn3)CC2)c2ccccc21.O=C(O)C(F)(F)F.O=C(O)C(F)(F)F", "note": "(centres undefined)", "Percent Effect": -16.8}, {"smiles": "CS(=O)(=O)N1CCO[C@@H]2CN(C(=O)N3CCCC3)CC[C@@H]2C1", "Percent Effect": 106.3}, {"smiles": "CCN(CC)C(=O)Cn1cc(C(=O)NCCc2scnc2C)nn1", "Percent Effect": 5.922}, {"smiles": "COc1c(C2CCCN2C(=O)c2ccnn2C)c(C)nn1C", "note": "(centres undefined)", "Percent Effect": -14.45}, {"smiles": "Cc1ccc(C(=O)NCC2(O)CCOCC2)cc1Br", "Percent Effect": -13.19}, {"smiles": "CNc1cccc(C2CCCN(C(=O)c3cncs3)C2)n1", "note": "(centres undefined)", "Percent Effect": 121.7}, {"smiles": "CCc1noc(CN2CCN(C(=O)N(C)C)CC2)n1", "Percent Effect": -9.661}, {"smiles": "Cn1ccc(C(=O)N2CCN(c3cc(C#N)ccn3)CC2)cc1=O", "Percent Effect": 6.84}, {"smiles": "Cn1ccnc1CCNS(=O)(=O)c1cccc(Br)c1", "Percent Effect": 11.32}, {"smiles": "NC(=O)c1cnn2c(C3CCN(CCO)CC3)ccnc12", "Percent Effect": 128.9}, {"smiles": "O=C(C1CCCc2[nH]ncc21)N1CCCC2(C1)OCCO2", "note": "(centres undefined)", "Percent Effect": 23.68}, {"smiles": "Cn1cc(CN2CC[C@H]3C[C@H](c4nc(C5CC5)cs4)O[C@@H]3C2)cn1", "Percent Effect": 15.37}, {"smiles": "Cc1cnc2c(c1NCc1ccncc1)c(=O)n(C)c(=O)n2C", "Percent Effect": -24.16}, {"smiles": "COCCC(=O)N1C[C@@H](O)[C@H](N2CCN(c3ccccc3)CC2)C1", "Percent Effect": 133.4}, {"smiles": "Cn1cccc1C(=O)NC1CCN(c2ccc(OC(F)(F)F)cc2)CC1", "Percent Effect": -13.65}, {"smiles": "COCCn1cnc2ccc(NC(=O)c3ccc(OC)cc3)cc2c1=O", "Percent Effect": 162.9}, {"smiles": "CN(CC(=O)Nc1ccncc1)CC1CCCN1c1cccnn1", "note": "(centres undefined)", "Percent Effect": 2.636}, {"smiles": "Cc1noc(COCC(=O)N2CCCCC2c2nccs2)n1", "note": "(centres undefined)", "Percent Effect": -17.81}, {"smiles": "O=C(NCCCNc1cccnc1)c1ccc2nccn2c1", "Percent Effect": 1.237}, {"smiles": "CCc1ccc(S(=O)(=O)Nc2c(C)cccc2C(=O)O)s1", "Percent Effect": -3.804}, {"smiles": "O=C(NCCc1cccnc1)NC1CCOC2(CCCCC2)C1", "note": "(centres undefined)", "Percent Effect": -5.946}, {"smiles": "CS(=O)(=O)N1CCC(C(=O)NC(Cc2ccsc2)c2nccs2)CC1", "note": "(centres undefined)", "Percent Effect": -7.112}, {"smiles": "Cc1nc(COc2ccc(N(C)S(C)(=O)=O)cc2)sc1C", "Percent Effect": 78.79}, {"smiles": "c1ccc2c(Cc3nnc([C@H]4CCNC4)o3)c[nH]c2c1", "Percent Effect": -7.413}, {"smiles": "COC(=O)C(NC(=O)Nc1ccc(C(C)=O)cc1)C(C)C", "note": "(centres undefined)", "Percent Effect": 123.5}, {"smiles": "Cc1ccn(CC(=O)N2CC[C@@H](c3ccc4ccccc4c3)[C@H](O)C2)n1", "Percent Effect": 0.6829}, {"smiles": "CC(Cn1cccn1)NC(=O)Nc1nnc(C2CC2)s1", "note": "(centres undefined)", "Percent Effect": -3.463}, {"smiles": "CCn1ccc(NC(=O)CCc2c(C)nn(C)c2C)n1", "Percent Effect": 89.06}, {"smiles": "Cc1cccc(S(=O)(=O)N2CC[C@H]3[C@H]2CCN3c2ncccn2)c1.O=C(O)C(F)(F)F", "Percent Effect": -3.796}, {"smiles": "c1cncc(-n2cnnc2CC2CCNCC2)c1", "Percent Effect": -4.344}, {"smiles": "CN(CCCc1cnn(C)c1)C(=O)Nc1cccc(C#N)c1", "Percent Effect": -5.075}, {"smiles": "Cc1nc(CN2CCN(C(=O)c3sccc3C3CC3)CC2)oc1C", "Percent Effect": 120.2}, {"smiles": "CCc1nnc2n1CCN(C(=O)CN(C)C1CC1)C2", "Percent Effect": 84.19}, {"smiles": "OC(CN1CCC(c2ccn[nH]2)CC1)c1ccc(F)cc1", "note": "(centres undefined)", "Percent Effect": 112.6}, {"smiles": "COCC(O)CNC(=O)c1cnc(-c2ccccc2)nc1O", "note": "(centres undefined)", "Percent Effect": -15.86}, {"smiles": "O=C(c1cnc(-c2cccs2)s1)N1CCCC(n2cccn2)C1", "note": "(centres undefined)", "Percent Effect": 0.5894}, {"smiles": "CC1CN(CC(=O)N2CCCC2)CCN1c1ccc2nncn2n1", "note": "(centres undefined)", "Percent Effect": -2.378}, {"smiles": "CN(C)C(=O)N1Cc2nnn(C)c2C(COCC2CC2)C1", "note": "(centres undefined)", "Percent Effect": 7.957}, {"smiles": "Cc1ccc(C(=O)N(C)Cc2c(C)noc2C)c(=O)[nH]1", "Percent Effect": 0.555}, {"smiles": "O=C1CC[C@H]2[C@H](CCN2C(=O)C2CCCO2)N1CCN1CCCC1", "note": "(some centres undefined)", "Percent Effect": 13.58}, {"smiles": "CSc1nccc(-c2cccc(-c3ccn(CC4COCCO4)n3)c2)n1", "note": "(centres undefined)", "Percent Effect": -11.46}, {"smiles": "CCCOc1cccc(NC(=O)NC2CCc3nc(C)nn3C2)c1", "note": "(centres undefined)", "Percent Effect": -22.59}, {"smiles": "COCC1CC2(CCN(Cc3cnn(C)c3)CC2)CN1c1ncccn1.O=C(O)C(F)(F)F.O=C(O)C(F)(F)F", "note": "(centres undefined)", "Percent Effect": -8.289}, {"smiles": "Cn1cc(-c2ccnc(NCC3CCN(Cc4ccccc4)C3)n2)cn1", "note": "(centres undefined)", "Percent Effect": 1.277}, {"smiles": "Cc1nnc2n1CCN(CC(=O)NC(C)c1cccc3ccccc13)C2", "note": "(centres undefined)", "Percent Effect": -6.251}, {"smiles": "CC(=O)N1CCO[C@@H]2CN(S(=O)(=O)C3CC3)C[C@@H]2C1", "Percent Effect": 90.6}, {"smiles": "Cc1cc(C(F)(F)F)nc(CNC(=O)CCn2cccn2)n1", "Percent Effect": 103.4}, {"smiles": "O=S(=O)(C1CC1)N1CCc2ncc(Cn3cncn3)n2CC1", "Percent Effect": -7.39}, {"smiles": "O=C(NCC1CC1)[C@H]1C[C@@H]2CCN(CCc3ccccc3)C[C@H]2O1.O=C(O)C(F)(F)F", "Percent Effect": 16.57}, {"smiles": "Cc1nc(CN2CCCC(CCc3ccccc3C)C2)c[nH]1", "note": "(centres undefined)", "Percent Effect": 4.75}, {"smiles": "Cn1cc(CN2CCC3(CCCN3S(C)(=O)=O)CC2)cn1", "Percent Effect": 6.984}, {"smiles": "CC(NC(=O)NCC1(c2ccc(F)cc2)CCC1)c1nncn1C", "note": "(centres undefined)", "Percent Effect": -3.695}, {"smiles": "Cc1ccc(CN2CCOC3(CCN(C(=O)C4CC=CC4)CC3)C2)cc1.O=C(O)C(F)(F)F", "Percent Effect": 15.78}, {"smiles": "Cc1noc(C(C)C)c1C(=O)NCc1ccc(N(C)C)c(F)c1", "Percent Effect": 78.48}, {"smiles": "Clc1ccc(NCc2nnc(C3CC3)o2)cc1Cl", "Percent Effect": -1.785}, {"smiles": "Cc1ccc(CN2CCOC3(CCN(C(=O)C4CCOC4)CC3)C2)cc1.O=C(O)C(F)(F)F", "note": "(centres undefined)", "Percent Effect": 2.988}, {"smiles": "COc1ccc(OC)c(Sc2ncccc2C(=O)NCCSC)c1", "Percent Effect": 104.4}, {"smiles": "O=C(O)C(F)(F)F.O=C([C@@H]1COC[C@H]2CN(C3CCCC3)C[C@H]21)N1CCCCO1", "Percent Effect": 2.547}, {"smiles": "CCc1ccccc1OCCN(C)C(=O)CCN1CCCO1", "Percent Effect": 2.484}, {"smiles": "O=C(CN1C(=O)CCNC1=O)N1CCC(c2ccc(F)cc2)C1", "note": "(centres undefined)", "Percent Effect": -18.18}, {"smiles": "Cn1cc(CN2CCC(c3[nH]ncc3S(C)(=O)=O)C2)cn1", "note": "(centres undefined)", "Percent Effect": 89.03}, {"smiles": "O=C(N[C@@H]1CN(Cc2ccco2)[C@@H]2CCCO[C@@H]21)c1cscn1", "Percent Effect": 106.9}, {"smiles": "Cc1cccc(CNC(=O)CC2CCN(S(C)(=O)=O)CC2)n1", "Percent Effect": 82.07}, {"smiles": "CC(CCc1ccccc1)NC(=O)Nc1cnn(CC(N)=O)c1", "note": "(centres undefined)", "Percent Effect": -0.3012}, {"smiles": "O=C(CC1COCCN1)NCCc1noc(-c2ccccc2)n1", "note": "(centres undefined)", "Percent Effect": -6.645}, {"smiles": "CN(C)[C@H]1CN(C(=O)c2ccc3sc4c(c3c2)CCNC4=O)C[C@@H]1O", "Percent Effect": 13.68}]}]}
